Measurements: the supplement of paper PMC12350171
Counter-ions that a name gives are not always drawn. Values without a mark were called inactive.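 Rule for the calls: active = AUC significantly below DMSO controls by Student t-fit with adjusted P under 0.01; inactive = not significantly reduced.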

System: Haemophilus parainfluenzae
Experiment: growth AUC normalised to DMSO control (fraction of control); higher = less growth inhibition, active = hit call of the paper
Conditions: 20 µM
Outline: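 Pathogens passaged twice anaerobically were inoculated at a starting OD578 of 0.01 into pre-reduced mGAM plates with drug at 20 μM and 1% DMSO, sealed with breathable membranes. Haemophilus parainfluenzae medium was supplemented with hemin and NAD. OD578 was read hourly for 24 h, with three biological replicates. Growth-curve AUC was computed by the trapezoidal rule up to the exponential-to-stationary transition and normalised to DMSO controls on the same plate.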

Row | SMILES | growth AUC normalised to DMSO control
1 | CS(=O)(=O)Nc1ccc([N+](=O)[O-])cc1Oc1ccccc1 [Nimesulide] | 0.982
2 | Cc1ncc([N+](=O)[O-])n1CCO [Metronidazole] | 0.906
3 | Cc1onc(-c2ccccc2Cl)c1C(=O)N[C@@H]1C(=O)N2[C@@H]1SC(C)(C)[C@@H]2C(=O)O [Cloxacillin sodium salt] | 0.914
4 | COc1ccc2c(c1)C(=O)N(CCc1ccc(S(=O)(=O)NC(=O)NC3CCCCC3)cc1)C(=O)C2(C)C [Gliquidone] | 0.998
5 | CCN(CC)CCCC(C)Nc1ccnc2cc(Cl)ccc12 (centres undefined) [Chloroquine diphosphate] | 1.01
6 | C[N+](C)(C)CCOC(N)=O [Carbachol chloride] | 1.09
7 | Cn1c(=O)c2c(ncn2CC(=O)O)n(C)c1=O [Acefylline] | 0.969
8 | O=C(O)CN(CCN(CC(=O)O)CC(=O)O)CCN(CC(=O)O)CC(=O)O [Pentetic acid] | 1.02
9 | Nc1ncnc2c1ncn2[C@@H]1O[C@H](CO)[C@@H](O)[C@@H]1O [Vidarabine] | 0.96
10 | Nc1ccccc1S(N)(=O)=O [o-Sulfanilamide] | 0.898
11 | CC(C)NC[C@H](O)COc1ccc(CC(N)=O)cc1 [(S,-) Atenolol] | 1.01
12 | Cc1c(-c2ccccc2)oc2c(C(=O)OCCN3CCCCC3)cccc2c1=O [Flavoxate hydrochloride] | 1.2
13 | CO[C@@]1(NC(=O)Cc2cccs2)C(=O)N2C(C(=O)O)=C(COC(N)=O)CS[C@@H]21 [Cefoxitin sodium salt] | 0.0362 (active)
14 | Cc1ccc(C)c(OCCCC(C)(C)C(=O)O)c1 [Gemfibrozil] | 0.971
15 | Cc1ccccc1OCC(O)CO (centres undefined) [Mephenesin] | 0.93
16 | O=C(O)/C=C/c1ccc(Cn2ccnc2)cc1 [Ozagrel hydrochloride] | 1.03
17 | O=C1O[C@H]([C@@H](O)CO)C(O)=C1O [Ascorbic acid] | 1.06
18 | CN(C)CCCC1(c2ccc(F)cc2)OCc2cc(C#N)ccc21 (centres undefined) [Citalopram hydrobromide] | 1.01
19 | CCCCCN(CCCCC)C(=O)C(CCC(=O)O)NC(=O)c1ccc(Cl)c(Cl)c1 (centres undefined) [Lorglumide sodium salt] | 0.982
20 | CN1CCN(C2=Nc3ccccc3Oc3ccc(Cl)cc32)CC1 [Loxapine succinate] | 0.969

Row | SMILES | growth AUC normalised to DMSO control
21 | CC(C)(C)NC(=O)[C@H]1CC[C@H]2[C@@H]3CC[C@H]4NC(=O)C=C[C@]4(C)[C@H]3CC[C@]12C [Finasteride] | 1.06
22 | O=C1c2ccccc2S(=O)(=O)N1CCCCN1CCN(c2ncccn2)CC1 [Ipsapirone] | 0.979
23 | Cc1ccnc(NS(=O)(=O)c2ccc(N)cc2)n1 [Sulfamerazine] | 0.994
24 | CCN(CC)CCNc1ccc(CO)c2sc3ccccc3c(=O)c12 [Hycanthone] | 0.986
25 | CN(C)CCN1C(=O)c2ccccc2N(C)c2ccccc21 [Dibenzepine hydrochloride] | 0.97
26 | Nc1c(Br)cc(Br)cc1CN[C@H]1CC[C@H](O)CC1 [Ambroxol hydrochloride] | 0.988
27 | O=C(O)Cc1sc(-c2ccccc2)nc1-c1ccc(Cl)cc1 [Fentiazac] | 1.03
28 | CCOC(=O)n1ccn(C)c1=S [Carbimazole] | 0.99
29 | CCCCC1(COC(=O)CCC(=O)O)C(=O)N(c2ccccc2)N(c2ccccc2)C1=O [Suxibuzone] | 0.995
30 | CCOC(=O)/C=C(C)/C=C/C=C(C)/C=C/c1c(C)cc(OC)c(C)c1C [Etretinate] | 1.03
31 | Nc1nc(=O)[nH]cc1F [Flucytosine] | 0.95
32 | C=C[C@H]1CN2CC[C@H]1C[C@@H]2[C@@H](O)c1ccnc2ccc(OC)cc12 [Quinidine hydrochloride monohydrate] | 1.01
33 | CN(N=O)C(=O)N[C@H]1C(O)O[C@H](CO)[C@@H](O)[C@@H]1O (mixture of isomers) [Streptozotocin] | 0.172 (active)
34 | CCC(=O)O[C@@H](O[P@](=O)(CCCCc1ccccc1)CC(=O)N1C[C@H](C2CCCCC2)C[C@H]1C(=O)O)C(C)C [Fosinopril] | 1.02
35 | CN1CCN2c3ncccc3Cc3ccccc3C2C1 (centres undefined) [Mirtazapine] | 1.49
36 | Cc1nnc(NS(=O)(=O)c2ccc(N)cc2)s1 [Sulfamethizole] | 0.903
37 | Cc1ccccc1C(OCCN(C)C)c1ccccc1 (centres undefined) [Orphenadrine hydrochloride] | 0.954
38 | CC(C)NC(=N)NC(=N)Nc1ccc(Cl)cc1 [Proguanil hydrochloride] | 0.973
39 | CC(=O)O[C@H]1C[C@@H]2CC[C@@H]3[C@H](CC[C@@]4(C)[C@H]3C[C@H]([N+]3(C)CCCCC3)[C@@H]4OC(C)=O)[C@@]2(C)C[C@@H]1N1CCCCC1 [Vecuronium bromide] | 1.05
